The whole screen tested about 39,000 compounds, of which about 3,300 (8.5%) were called active. The entries come from a sample that favours actives as a whole.

The subject of the experiment is HepG2. As to the kind of experiment: cytotoxicity call (relative viability < 0.9). To be noted: 10 µM.
On to `C[C@@H]1CCCCO[C@@H](CN(C)C(=O)Cc2ccccc2)[C@@H](C)CN([C@H](C)CO)C(=O)c2cc(NC(=O)C3CCCCC3)ccc2O1`, for which the cytotoxicity call was “inactive”.
As to `C[C@H](CO)N1C[C@H](C)[C@@H](CN(C)Cc2ccc(C(F)(F)F)cc2)Oc2ccc(NC(=O)Nc3ccc(F)cc3)cc2CC1=O`, the cytotoxicity call was “active”.
For the molecule `C[C@@H]1CN([C@H](C)CO)C(=O)c2cc(NS(=O)(=O)c3ccccc3)ccc2O[C@@H](C)CCCCO[C@H]1CN(C)S(=O)(=O)c1ccc(Cl)cc1`, the cytotoxicity call is “active”.
As for `O=C(C[C@@H]1C[C@@H]2c3cc(NC(=O)Cc4ccncc4)ccc3O[C@@H]2[C@H](CO)O1)NCc1cccc(F)c1`, the cytotoxicity call is “inactive”.
The value for `CC(C)=CCCC(C)=CCC1=C(C)C(=O)c2ccccc2C1=O` was “inactive”; that for `O=C(C[C@H]1CC[C@H]2[C@@H](COC[C@@H](O)CN2Cc2cc(F)ccc2F)O1)N[C@@H]1CCN(Cc2ccccc2)C1` was “inactive”; that for `CC(C)CN1C[C@@H]2CCNCC[C@H]2S1(=O)=O` was “inactive”.
For `COc1ccc(NC(=O)N(C)C[C@@H]2OCCCC[C@@H](C)Oc3ccc(NS(=O)(=O)c4ccc(Cl)cc4)cc3C(=O)N([C@@H](C)CO)C[C@@H]2C)cc1` the value was “inactive”.
For `C[C@@H]1CCCCO[C@@H](CN(C)Cc2ccccc2)[C@H](C)CN([C@H](C)CO)C(=O)c2cc(NC(=O)Nc3cccc4ccccc34)ccc2O1` the value was “inactive”; for `C[C@H](CO)N1C[C@H](C)[C@H](CN(C)Cc2ccc(Oc3ccccc3)cc2)Oc2ccc(NS(=O)(=O)c3ccccc3)cc2C1=O`, “inactive”.
For `C[C@H](CO)N1C[C@H](C)[C@@H](CN(C)S(C)(=O)=O)OCCCC[C@H](C)Oc2ccc(NC(=O)c3ccncc3)cc2C1=O`, the cytotoxicity call is “inactive”.
As for `C[C@H]1CN([C@@H](C)CO)C(=O)c2cc(C3=CCCC3)cnc2O[C@H]1CN(C)C(=O)Nc1ccc(C(F)(F)F)cc1`, the cytotoxicity call was “active”.
For `COc1ccc(S(=O)(=O)N(C)C[C@@H]2Oc3ccc(NS(=O)(=O)c4ccccc4)cc3CC(=O)N([C@H](C)CO)C[C@H]2C)cc1` the value was “inactive”; for `CC(C)NC(=O)Nc1ccc2c(c1)CC(=O)N([C@@H](C)CO)C[C@H](C)[C@H](CN(C)S(=O)(=O)c1ccc(Cl)cc1)O2`, “inactive”.
Regarding `C[C@H]1CCCCO[C@H](CN(C)C(=O)Nc2ccc(C(F)(F)F)cc2)[C@@H](C)CN([C@@H](C)CO)C(=O)c2cc(NC(=O)Nc3cccc4ccccc34)ccc2O1`, the cytotoxicity call is “inactive”.
The value for `Clc1ccc(-c2onc3cc(-c4ccccc4)ccc23)cc1` was “active”; that for `C[C@H]1CN([C@@H](C)CO)C(=O)c2cccc(NS(=O)(=O)c3ccc(Cl)cc3)c2O[C@@H]1CN(C)Cc1ccc(Oc2ccccc2)cc1` was “active”.
`C[C@@H]1CN([C@@H](C)CO)C(=O)c2cc(NC(=O)Nc3cccc4ccccc34)ccc2O[C@@H]1CN(C)Cc1ccc2c(c1)OCO2`: the cytotoxicity call was “active”.
The value for `CCC(=O)N1C[C@]2(C1)CN([C@H](CO)c1c2c2ccc(cc2n1C)OC)C(=O)CN1CCOCC1` was “inactive”; that for `COc1ccc(NC(=O)Nc2cccc3c2O[C@H](CN(C)Cc2ccc(-c4ccccc4)cc2)[C@@H](C)CN([C@H](C)CO)C3=O)cc1` was “inactive”.
The value for `O=C(C[C@H]1C[C@H]2c3cc(NS(=O)(=O)c4ccc(F)cc4)ccc3O[C@H]2[C@H](CO)O1)NCc1cccc(F)c1` was “inactive”; that for `C[C@@H]1CCCCO[C@H](CN(C)Cc2ccc(Cl)c(Cl)c2)[C@@H](C)CN([C@H](C)CO)C(=O)c2cc(NC(=O)Cc3ccccc3)ccc2O1` was “active”.
For `COc1cc2c(cc1OC)CN(CCc1ccc(NC(=O)c3cccc4c(=O)c5cccc(OC)c5[nH]c34)cc1)CC2` the value was “inactive”; for `O=C(N[C@@H](c1ccc(F)cc1)c1ccc2ccccc2n1)C1CCN(CCOc2ccc(F)cc2)CC1`, “active”.
Consider `Cc1ccc(S[C@]2(C(=O)NCC(C)C)CC(=O)N(Cc3cc(C(F)(F)F)cc(C(F)(F)F)c3)[C@@H]2c2ccc(CO)cc2I)cc1`, for which the cytotoxicity call was “inactive”.
For `COc1ccc(C(=O)Nc2cccc(CN3C(=O)[C@]4(O[C@H](CC(=O)N5CCC[C@H]5CO)[C@@H]([Si](C)(C)c5ccc(OC)cc5)[C@@H]4C)c4ccccc43)c2)cc1` the value was “inactive”; for `CC(/C=C/C(=O)NO)=C\c1ccccc1OCc1cn(-c2ccc(C[C@H]3C(=O)O[C@@H](Cc4ccccc4)[C@H]4[C@@H]5C=CCCC=C5CN43)cc2)nn1`, “inactive”.
The value for `C[C@H]1CCCCO[C@@H](CN(C)C(=O)Nc2ccc(C(F)(F)F)cc2)[C@@H](C)CN([C@@H](C)CO)C(=O)c2cc(NC(=O)Cc3ccccc3)ccc2O1` was “inactive”.
The value for `C[C@H]1CN([C@@H](C)CO)C(=O)Cc2cc(NC(=O)Nc3ccc(C(F)(F)F)cc3)ccc2O[C@H]1CN(C)S(C)(=O)=O` was “inactive”; that for `CCC(=O)N[C@@H]1C=C[C@@H](CC(=O)OC)O[C@@H]1CO` was “inactive”; that for `C[C@H]1CCCCO[C@H](CN(C)Cc2ccc(C(=O)O)cc2)[C@@H](C)CN([C@@H](C)CO)C(=O)c2cc(NS(=O)(=O)c3ccc(F)cc3)ccc2O1` was “inactive”.
As for `C[C@@H]1CCCCO[C@@H](CN(C)C(=O)Cc2ccccc2)[C@H](C)CN([C@H](C)CO)C(=O)c2cc(NC(=O)Nc3ccccc3)ccc2O1`, the cytotoxicity call is “inactive”.
The value for `C[C@@H]1CN([C@@H](C)CO)C(=O)c2cc(NC(=O)Nc3cccc4ccccc34)ccc2O[C@@H]1CN(C)CC1CCCCC1` was “inactive”.
As for `CC(C)NC(=O)[C@@]1(C)c2ccccc2C(=O)N(Cc2cc(C(F)(F)F)cc(C(F)(F)F)c2)[C@H]1c1ccc(CO)cc1`, the cytotoxicity call is “inactive”.
For the molecule `C[C@@H]1CN([C@@H](C)CO)C(=O)Cc2cc(NC(=O)C3CC3)ccc2O[C@H]1CN(C)Cc1ccc(Oc2ccccc2)cc1`, the cytotoxicity call was “inactive”.
For `C[C@H](CO)N1C[C@H](C)[C@@H](CN(C)Cc2ccncc2)Oc2ccc(NC(=O)Nc3cccc4ccccc34)cc2CC1=O` the value was “active”; for `COc1ccc(C(=O)Nc2ccc3c(c2)C(=O)N(C)[C@@H]2CC[C@@H](CC(=O)NCC4CC4)O[C@@H]2CO3)cc1`, “inactive”; for `COCC(=O)N1CC[C@]2(CC(C(=O)NCc3cnc(C)cn3)=NO2)C1`, “inactive”.
The value for `Cc1ccc(S(=O)(=O)Nc2ccc3c(c2)C(=O)N([C@@H](C)CO)C[C@@H](C)[C@H](CN(C)Cc2ccc(-c4ccccc4)cc2)O3)cc1` was “inactive”; that for `CNC[C@@H]1OCCCC[C@@H](C)Oc2ccc(NS(=O)(=O)c3cn(C)cn3)cc2C(=O)N([C@@H](C)CO)C[C@@H]1C` was “inactive”.
For `O=C(C[C@H]1C[C@H]2c3cc(NC(=O)Nc4ccc(C(F)(F)F)cc4)ccc3O[C@H]2[C@H](CO)O1)NCCc1ccccc1` the value was “inactive”; for `C[C@]12C(=O)N(CCC(=O)O)C(=O)[C@H]1[C@@H]1C=C[C@@H]2C1`, “inactive”.
Regarding `CCCC[C@@H](C#N)c1ccccn1`, the cytotoxicity call is “inactive”.
For `COc1ccc(NC(=O)Nc2cccc3c2O[C@@H](CN(C)CC2CCCCC2)[C@@H](C)CN([C@@H](C)CO)C3=O)cc1` the value was “inactive”.
For `Cc1ccc(S(=O)(=O)Nc2ccc3c(c2)C(=O)N([C@H](C)CO)C[C@H](C)[C@@H](CN(C)C(=O)c2ccccc2)OCCCC[C@@H](C)O3)cc1` the value was “inactive”.
For the molecule `C[C@H]1CN([C@@H](C)CO)C(=O)c2cc(NC(=O)Cc3cn(C)c4ccccc34)ccc2O[C@H]1CN(C)Cc1ccc(Cl)c(Cl)c1`, the cytotoxicity call is “inactive”.
For `CC(C)NC(=O)N(C)C[C@@H]1Oc2ccc(NC(=O)C3CCCCC3)cc2CC(=O)N([C@@H](C)CO)C[C@@H]1C` the value was “inactive”; for `COc1ccc2nc3ccc(Cl)cc3c(SCCCN)c2c1`, “inactive”; for `C[C@@H]1CN([C@@H](C)CO)C(=O)c2cc(NC(=O)c3ccncc3)ccc2O[C@@H]1CN(C)Cc1ccc(Oc2ccccc2)cc1`, “inactive”.
On to `COc1ccc(NC(=O)Nc2ccc3c(c2)C(=O)N([C@H](C)CO)C[C@H](C)[C@@H](CN(C)S(=O)(=O)c2ccc(OC)cc2)OCCCC[C@@H](C)O3)cc1`, for which the cytotoxicity call was “inactive”.
The value for `COc1ccc(NC(=O)N(C)C[C@@H]2Oc3ccc(NC(=O)C4CC4)cc3CC(=O)N([C@H](C)CO)C[C@H]2C)cc1` was “inactive”.
For `C[C@H]1CN([C@@H](C)CO)C(=O)c2cc(NC(=O)Nc3ccc(F)cc3)ccc2O[C@H]1CN(C)Cc1ccc(C(F)(F)F)cc1` the value was “inactive”; for `C[C@@H]1CN([C@@H](C)CO)S(=O)(=O)c2ccc(C#Cc3ccncc3)cc2O[C@@H]1CN(C)C(=O)Nc1ccc2c(c1)OCO2`, “active”; for `C[C@@H]1CCCCO[C@@H](CN(C)S(=O)(=O)c2cccs2)[C@H](C)CN([C@@H](C)CO)C(=O)c2cc(NC(=O)c3ccccc3)ccc2O1`, “inactive”.
On to `Cc1ccccc1S(=O)(=O)N1C[C@@H](O)COC[C@H]2O[C@H](CC(=O)N3CCC(Cc4ccccc4)CC3)CC[C@@H]21`, for which the cytotoxicity call was “active”.
The value for `CCCCC(CC)CN1CN(CC(CC)CCCC)CC(C)(N)C1` (stereo not drawn) was “active”.
For `Cc1noc(C)c1S(=O)(=O)N(C)C[C@@H]1Oc2ccc(NS(C)(=O)=O)cc2CC(=O)N([C@H](C)CO)C[C@@H]1C` the value was “inactive”; for `C[C@@H]1CN([C@@H](C)CO)C(=O)CCCn2nncc2CO[C@@H]1CN(C)S(=O)(=O)c1ccc2c(c1)OCCCO2`, “inactive”; for `COC[C@H]1CCCNC1`, “inactive”.
The value for `CCC1OC(=O)C(C)C(OC2CC(C)(OC)C(O)C(C)O2)C(C)C(OC2OC(C)CC(N(C)C)C2O)C(C)(O)CC(C)CN(C)C(C)C(O)C1(C)O` (stereo not drawn) was “inactive”; that for `Cc1cc(Cl)cc2sc(N(Cc3ccccn3)C(=O)c3ccc(S(=O)(=O)N4CCCC4)cc3)nc12` was “inactive”; that for `C[C@@H]1CN([C@H](C)CO)C(=O)c2cc(NS(=O)(=O)c3cccs3)ccc2O[C@@H](C)CCCCO[C@H]1CN(C)C(=O)NC1CCCCC1` was “inactive”.
Consider `Cc1noc(C)c1NC(=O)N(C)C[C@@H]1Oc2c(NC(=O)Nc3ccc(C(F)(F)F)cc3)cccc2C(=O)N([C@H](C)CO)C[C@H]1C`, for which the cytotoxicity call is “inactive”.
Take `C[C@H]1CN([C@@H](C)CO)C(=O)c2cc(C#CCN(C)C)cnc2O[C@H]1CN(C)C(=O)Nc1cccc(F)c1`: the cytotoxicity call is “inactive”.
Turning to `O=C(N[C@@H]1C=C[C@H](CC(=O)N2CCOCC2)O[C@@H]1CO)c1ccc2c(c1)OCO2`, the cytotoxicity call was “inactive”.
For `COc1ccc2c(c1)c(-c1ccccc1)nn2-c1ccc(C)cc1` the value was “inactive”; for `COc1ccc(NC(=O)N(C)C[C@@H]2OCCCC[C@H](C)Oc3ccc(NS(=O)(=O)c4c(C)noc4C)cc3C(=O)N([C@@H](C)CO)C[C@@H]2C)cc1`, “inactive”.
The value for `O=C(O)Cn1cccn1` was “inactive”.

(Values after the antibiotic and cytotoxicity screens of Wong et al. (2023).)
